Shown are actives, neighbours in structure and some others; about 1.5% of the full set was active somewhere.
PI5P4K alpha inh – PI5P4K alpha (human) kinase inhibition. max response, %. PI5P4Kalpha enzyme, ADP-Glo luminescence, 60 min; hits give low values. AID 652105. actives 1.2% (n = 330,000); active = max response of -50% or lower; inconclusive = between -30% and -50%; inactive = -30% or higher; also: value at the top dose of about 77 µM
Target sequence (P48426 whole entry, looked up): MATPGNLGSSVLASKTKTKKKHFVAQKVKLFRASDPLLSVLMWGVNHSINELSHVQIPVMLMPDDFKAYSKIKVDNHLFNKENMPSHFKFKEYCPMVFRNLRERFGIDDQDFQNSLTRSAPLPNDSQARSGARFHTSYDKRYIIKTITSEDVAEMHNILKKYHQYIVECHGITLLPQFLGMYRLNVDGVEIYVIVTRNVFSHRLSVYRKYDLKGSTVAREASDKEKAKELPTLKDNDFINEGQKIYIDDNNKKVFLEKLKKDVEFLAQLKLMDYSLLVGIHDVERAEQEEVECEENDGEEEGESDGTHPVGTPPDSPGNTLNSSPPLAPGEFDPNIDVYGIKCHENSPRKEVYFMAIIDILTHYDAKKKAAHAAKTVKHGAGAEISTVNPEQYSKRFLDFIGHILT
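Enzyme plus substrate dispensed, test compounds pinned in, then ATP (5 microM final) added. After 60 min at RT, ADP-Glo reagent 1 for 45 min and reagent 2 for 30 min preceded luminescence imaging.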
BLM inh – Bloom syndrome helicase (human) inhibition. recombinant BLM DNA unwinding, fluorescence dequenching. actives 0.2% (n = 350,000). Potency, µM (doses to about 56.1 µM), without a hit: at the highest dose activity change, negative = inhibition, hits mostly inhibitors. P54132;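 also: potency is read from the fitted curve at half-maximal effect; plate controls were vehicle for no effect and no enzyme for full effect; nearly all actives have a fitted effect of over 35% in size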
FEN1 inh – blocks human flap endonuclease 1. P39748. Recombinant FEN1 flap cleavage, fluorescence, 15 min. Potency, µM (titrated, usually from 114 µM), without a hit: at the top dose activity change, negative = inhibition, usual class: inhibitors. actives 0.35% (n = 390,000). AID 588795; also: potency is read from the fitted curve at half-maximal effect; nearly all actives have a fitted effect of over 65% in size
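Quantitative HTS format: each compound was titrated, incubated with 10 nM nuclease for 15 min at room temperature, then challenged with flap substrate at 50 nM final. Signal change over 15 min gave concentration–effect curves.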
WRN helicase inh – WRN helicase (human) inhibition | Q14191 | WRN helicase unwinding, fluorescent forked duplex, kinetic | Potency, µM (top dose mostly 114 µM), without a hit: at the highest dose activity change, negative = inhibition, most hits filed as inhibitors | actives 0.46% (n = 360,000) | AID 651768; also: potency is read from the fitted curve at half-maximal effect; nearly all actives have a fitted effect of over 55% in size
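Fluorescence dequenching readout, ex 525 nm/em 598 nm, kinetic mode: forked duplex DNA (100 nM final) with adjacent fluorophore and quencher unwound by WRN (20 nM final) with 2 mM ATP. Compound preincubation 15 min, room temperature.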
APE1 inh – inhibitors of human APE1 endonuclease; actives 0.35% (n = 350,000); Potency, µM (titrated, usually from 65.8 µM), inactives show at the top dose activity change, negative = inhibition, usual class: inhibitors; AID 2517; P27695; recombinant APE1, TAMRA/BHQ-2 abasic DNA cleavage fluorescence;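 also: potency is read from the fitted curve at half-maximal effect; plate controls were vehicle for no effect and reference inhibitor for full effect; nearly all actives have a fitted effect of over 55% in size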
Target sequence (P27695 whole entry, looked up): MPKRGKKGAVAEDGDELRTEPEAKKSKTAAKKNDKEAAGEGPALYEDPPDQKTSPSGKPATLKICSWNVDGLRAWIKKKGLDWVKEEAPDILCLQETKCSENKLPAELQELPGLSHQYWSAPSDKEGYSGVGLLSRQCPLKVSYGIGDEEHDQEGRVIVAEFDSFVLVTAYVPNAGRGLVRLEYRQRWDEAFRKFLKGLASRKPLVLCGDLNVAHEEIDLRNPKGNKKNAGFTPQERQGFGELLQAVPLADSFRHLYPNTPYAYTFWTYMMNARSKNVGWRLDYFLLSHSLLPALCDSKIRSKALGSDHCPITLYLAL
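Quantitative HTS: incision of a TAMRA/BHQ-2 double-stranded substrate bearing a tetrahydrofuran abasic site by 0.75 nM APE1 raises fluorescence. Substrate 50 nM final, added after 15 min compound preincubation at room temperature; progress as third-minus-first kinetic read difference.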
RECQ1 inh – RECQ1 (human) helicase inhibition | AID 2549 | Potency, µM (top dose mostly 57.3 µM), for inactives: at the highest dose activity, negative = inhibition, actives largely listed as inhibitors | RECQ1 DNA unwinding, red fluorescence kinetic read | actives 0.54% (n = 240,000);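 also: potency is read from the fitted curve at half-maximal effect; plate controls were vehicle for no effect and no enzyme for full effect; nearly all actives have a fitted effect of over 30% in size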
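RECQ1T1 50 nM; forked duplex (20 bp + 30-nt ss tails) 200 nM, ATP 2 mM final; pH 8.0, 2 mM MgCl2, 2.5 ug/ml poly(dI-dC); 15 min compound preincubation; discontinuous kinetic read over 2 h at RT.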
Numbers without * were called inactive; i = inactive; ? = inconclusive; / = no result given; ! = a repeat was not active; [ ] = another dose, or the depositor's remark. Unless noted, calls follow the shape of the dose curve; as a rule, active = well fitted curve in the direction sought with a large enough effect; inconclusive = small, poorly fitted or top-dose-only effect, or another doubt; inactive = no such curve, though single readings can be large; an effect the other way counts as inactive or inconclusive. Unless noted, % is scaled to controls: 0 for no effect and ±100 for the full control effect.

SMILES | PI5P4K alpha inh | BLM inh | FEN1 inh | WRN helicase inh | APE1 inh | RECQ1 inh
Clc1ccc2c(N/N=C/c3ccc(Br)cc3)ccnc2c1 | -73* | -11% | -16% | -3% | 7% | i
CCOc1ccc(C2CC(=O)n3nc(-c4ccc(C)cc4)nc3S2)cc1OC (configuration not stated) | / | -2% | -1% | / | / | /
COc1cc(O)c(C=NN2C(=O)CSC2=S)c(OC)c1 | -75* | / | / | -21% | / | /
COc1ccc(CNc2nc(-c3ccc(N(C)C)cc3)nc3ccccc23)c(OC)c1 | / | 28µM* | / | / | -3% | -16%
Cc1ccc(C)c(CN2C(=O)c3ccccc3S(=O)c3ccc(C(=O)NCc4ccco4)cc32)c1 (configuration not stated) | / | -14% | -20% | / | / | /
C=COC(=O)/C=C/C | / | -4% | / | / | -1% | 4%
CCc1ccc(NC(=O)CC2C(=O)N(c3ccc(Cl)cc3)C(=O)N2C2CCCC2)cc1 (configuration not stated) | / | -7% | 40µM* | / | / | /
O=C1NN(c2ccccc2)C(=O)/C1=C\c1ccc(-c2cc([N+](=O)[O-])ccc2O)o1 | -69* | -6% | ? | -20%[11.6 µM] | 6% | 28µM*
COc1ccccc1C1CC(=O)Oc2cc(C)c(Cl)cc21 (configuration not stated) | 4 | -16%[75.6 µM] | -5% | -14% | 8% | -19%[81.1 µM]
C[C@H]1[C@@H](OC(=O)CCC(=O)O)OC2OC3(C)CC[C@H]4[C@H](C)CC[C@@H]1[C@@]24OO3 (some centres not stated) | / | 2% | / | / | / | /
NCC(O)c1ccc(O)c(O)c1 (configuration not stated) | 4 | ? | 1% | -35%[57.1 µM] | 0.35µM* | -11%
O=C(c1ccncc1)N1CCN(C2CCCCC2)CC1 | -2 | -2% | 6% | -13% | 0% | -7%
Nc1ccc(OCCCc2c(N)nc(N)nc2N)cc1 | -17 | -27% | 0% | 1% | -5% | -13%
O=C1NC(=Nc2ccc(Cl)cc2)/C(=C/c2ccco2)S1 | ? | 11µM* | -4% | -7%[11.6 µM] | ? | -13%
CCc1ccc(CN(Cc2cn[nH]c2-c2ccc(OC)cc2)C(=O)Nc2cc(Cl)ccc2OC)cc1 | / | -4% | -23% | / | / | /
COc1cc(/C=C2/C(=N)N3C(=NC2=O)SN=C3S(=O)(=O)C(C)C)ccc1OC(=O)c1ccco1 | -75* | -4% | -1% | -21% | 25% | /
Cc1cc(/C=C2/C(=N)N3C(=NC2=O)SN=C3S(C)(=O)=O)c(C)n1-c1ccccc1F | -62* | -11% | -9% | -12%[57.1 µM] | 23% | -28%
COc1cc([N+](=O)[O-])cc(/C=N/NC(=O)c2cc(C)nc3ccccc23)c1O | -27 | -5% | 4% | -11% | -5% | -12%
N#Cc1c(N2CCCCC2)nc(N)c2c(N)nc3c(c12)CC(c1ccccc1)O3 (configuration not stated) | -64* | -15% | ? | -4% | -1% | -17%
O=c1cc(-c2ccc(O)cc2)oc2cc(O)cc(O)c12 | ? | -10% | ? | -7% | 25µM*! | -11%
COc1ccc(NC(=O)Cc2ccccc2)cn1 | -8 | -6% | -2% | -29% | 8% | -17%
CCC(=O)Nc1ccc(C(=O)COC(=O)c2nc3nccc(C)n3n2)cc1 | -90* | / | ? | ? | ? | /
Cn1cc(/C=C2\SC(=S)N(NC(=O)c3ccccc3)C2=O)c2ccccc21 | -6 | -8% | 0% | 42% | -4% | 32µM*
O=C(O)c1ccc2c(c1)[C@@H]1C=CC[C@@H]1[C@H](c1ccccn1)N2 | / | / | 32µM* | 35µM* | / | /
O=c1[nH]c(=S)[nH]c2scc(-c3ccc(Br)cc3)c12 | -55* | / | -8% | ? | / | /
SMILES | PI5P4K alpha inh | BLM inh | FEN1 inh | WRN helicase inh | APE1 inh | RECQ1 inh
CC(C)(O)C1Cc2cc(/C=C/C(=O)O)c(O)cc2O1 (configuration not stated) | -66* | -5% | 0% | -3% | 4% | -6%
N#CC(C#N)=C1C=CC=CN1/C(=C\c1ccccc1Cl)C(=O)c1ccccc1 | -21 | -16% | -11% | 50µM* | 1% | -11%
Cc1ccc(C(=O)Nc2c(C(=O)NCc3ccc(Cl)cc3)sc3nc(C)cc(C)c23)cc1 | / | 2% | 19% | / | / | /
CC[C@]1(O)C[C@H]2CN(CCc3c([nH]c4ccccc34)[C@@](C(=O)OC)(c3cc4c(cc3OC)N(C=O)[C@H]3[C@@](O)(C(=O)OC)[C@H](OC(C)=O)[C@]5(CC)C=CCN6CC[C@]43[C@@H]65)C2)C1 | / | 3% | -7% | / | / | /
O=C(O)c1ccccc1N/N=C/c1c(Sc2nnnn2-c2ccccc2)nc2ccccn2c1=O | -7 | -22% | ? | -9%[11.6 µM] | 35µM* | ?
COc1ccc(NC(=O)C2CCCN(S(=O)(=O)c3cccs3)C2)cc1 (configuration not stated) | / | -4% | 2% | / | / | /
CCN(CC)c1ccc(NC(=O)CSc2nnc(C)c(=O)[nH]2)cc1 | / | 4% | -6% | / | / | /
O=c1oc2c(-c3ccc([N+](=O)[O-])cc3)cc(O)cc2s1 | -59* | -19% | -1% | 56µM* | 3% | -18%
C=CCn1c(SCC(N)=O)nnc1-c1ccccc1O | 10 | -5% | -3% | -4% | 11% | -3%
N#Cc1ccc(NCCNCC(=O)N2N=CCC2C#N)nc1 (configuration not stated) | / | -4% | / | / | 1% | -7%
O=C(NCCN1C(=O)S/C(=C\c2cccnc2)C1=O)C1=NN(c2ccccc2)C(=O)CC1 | -67* | -13% | -2% | ? | 1% | i
CCC(=O)Nc1ccc(C(=O)CSc2nnc(-c3ccccc3F)n2C2CC2)cc1 | -51* | -4% | 5% | -6% | -1% | -9%
COc1ccc2c(c1)C(=O)[C@@H](OC(=O)NS(=O)(=O)c1ccc(F)cc1)[C@H](c1ccc(OC)c(Br)c1)O2 | / | 3% | / | / | 3% | i
N=C1/C(=C/c2ccc(Br)o2)C(=O)N=C2SC(CC(=O)N3CCCC3)=NN12 | ? | -18% | ? | 50µM* | -2% | /
Cc1ccc2c(c1)C1CC(C)(O2)N(c2cccc(C(=O)NC3CCN(Cc4ccccc4)CC3)c2)C(=O)N1 (configuration not stated) | -6 | 1% | -12% | 1% | 24µM* | /
O=C(O)CN1C(=O)/C(=C\c2cc(Br)ccc2OCc2ccccc2Cl)SC1=S | 0 | ? | ? | 56µM* | -65% | /
Brc1ccc(-c2csc(N3CCCCC3)n2)cc1 | / | / | / | / | 12% | /
CCOC(=O)C(CC)Sc1ccc2nnc(-c3cccnc3)n2n1 (configuration not stated) | -17 | 5% | -7% | 2% | -1% | 10%
CCCCC1=CC2=C(c3ccco3)C(=O)C(C)(OC(=O)c3ccc(OC)cc3)C(=O)C2=CN1Cc1ccc2c(c1)OCO2 (configuration not stated) | -30 | -11%[12.4 µM] | -22% | -6%[11.6 µM] | 1%[12.4 µM] | ?

Bioassay records (PubChem)
